Assay results from PubChem BioAssay (NCI).
This is part of a sample that, as a whole, favours compounds with a hit. Of some 83,000 tested, about 20% had one in any assay.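 The endpoint reported here, percent growth, reads 100 for growth as untreated, 0 for no net growth and -100 for all cells dead.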 Calls of active or inactive are those of the source. How the source made its calls: active means growth percent below 10; inactive means the rest.

System: SK-MEL-2 melanoma
Assay: NCI-60 one-dose screen, 48 h (100 = growth as untreated, 0 = no growth, -100 = all killed)
Conditions: 10 µM

Compound | growth
COc1cc2cc(C(=O)N3C[C@@H](CCl)c4c3cc(OC(=O)N3CCN(C)[C@@H]5CSSC[C@H]53)c3ccccc43)[nH]c2c(OC)c1OC | -91.8% (active)
CC1=C(CCC=O)C2=C(C)C3(CC3)[C@@](C)(O)C(=O)C2=C1 | -70.6% (active)
COC(=O)C[C@](O)(CCC(C)C)C(=O)O[C@@H]1C(OC)=C[C@]23CCCN2CCc2cc4c(cc2[C@H]13)OCO4 | -85.9% (active)
O=C(/C=C/c1ccc(Cl)cc1)c1nc2ccccc2n1Cc1ccc(F)cc1 | 68.3% (inactive)
CC[C@]12C=CCN3CC[C@@]4(c5ccc(OC)cc5N(C)[C@H]4[C@@](O)(C(=O)OC)[C@@H]1OC(=O)CCC[P+](C1CCCCC1)(C1CCCCC1)C1CCCCC1)[C@@H]32 | -84.9% (active)
CC1=C2C(=C[C@@](C)(COP(=O)(Oc3ccccc3)Oc3ccccc3)[C@@H]2O)C(=O)[C@@](C)(O)C12CC2 | -83.9% (active)
CC(=O)Oc1ccccc1C(=O)NC([Se])=NC1CCCCC1 | -43.7% (active)
CCOP(=O)(CC(F)(F)C(F)(F)F)OCC | 29.5% (inactive)
CC(C)C[C@H](NC(=O)CNC(=O)C[C@H]1O[C@@H]2OC3(C)CC[C@H]4[C@H](C)CC[C@@H]([C@H]1C)[C@@]24OO3)B(O)O | -57.3% (active)
C[C@H]1[C@@H](Oc2ccc(-c3cn(-c4ccnc5cc(Cl)ccc45)nn3)cc2)O[C@@H]2OC3(C)CC[C@H]4[C@H](C)CC[C@@H]1[C@@]24OO3 | 7.17% (active)
C[C@H]1[C@H](OC(=O)CCC(=O)N(CCCc2cn(-c3ccc([N+](=O)[O-])cc3)nn2)CCNc2ccnc3cc(Cl)ccc23)O[C@@H]2OC3(C)CC[C@H]4[C@H](C)CC[C@@H]1[C@@]24OO3 | 26.7% (inactive)
COc1cc2cc(C(=O)N3C[C@@H](CCl)c4c3cc(OC(=O)N3CCN(C)[C@@H]5CSSC[C@@H]53)c3ccccc43)[nH]c2c(OC)c1OC | -89% (active)
COc1cc2cc(C(=O)N3C[C@@H](CCl)c4c3cc(OC(=O)N3CCN(C(=O)CCC(=O)N5CCN(C)CC5)[C@@H]5CSSC[C@@H]53)c3ccccc43)[nH]c2c(OC)c1OC | -83.3% (active)
COC(=O)c1ccc(-n2cc(CCCN(CCNc3ccnc4cc(Cl)ccc34)C(=O)CCC(=O)O[C@@H]3O[C@@H]4OC5(C)CC[C@H]6[C@H](C)CC[C@@H]([C@H]3C)[C@@]46OO5)nn2)cc1 | 29.4% (inactive)
O=C([Se]C1C=CCCC1)c1ccc(C(=O)[Se]C2C=CCCC2)s1 (stereo not given) | -37.7% (active)
O=C(/C=C/c1cccc(Br)c1)c1nc2ccccc2n1Cc1ccc(F)cc1 | 63.9% (inactive)
CC[C@]12C=CCN3CC[C@@]4(c5ccc(OC)cc5N(C)[C@H]4[C@@](O)(C(=O)OC)[C@@H]1OC(=O)CCC[P+](c1ccc(C)cc1)(c1ccc(C)cc1)c1ccc(C)cc1)[C@@H]32 | -85.4% (active)
O=C(NC([Se])=NC1CCCCC1)c1ccccc1 | -2.88% (active)
O=C(/C=C/c1ccc(F)cc1)c1nc2ccccc2n1Cc1ccc(F)cc1 | 21.3% (inactive)
O=C(/C=C/c1ccccc1)c1nc2ccccc2n1Cc1ccc(Br)cc1 | -51.1% (active)
C=CC[Se]C(=O)c1cncc(C(=O)[Se]CC=C)c1 | -54.1% (active)
COc1ccc(OC)c(/C=C/C(=O)c2nc3ccccc3n2Cc2ccc(F)cc2)c1 | -28.2% (active)
O=C(/C=C/c1ccc(F)cc1)c1nc2ccccc2n1Cc1ccc(Br)cc1 | -61.3% (active)
CC[C@]12C=CCN3CC[C@@]4(c5ccc(OC)cc5N(C)[C@H]4[C@@](O)(C(=O)OC)[C@@H]1OC(=O)CCCC[P+](c1ccc(C)cc1)(c1ccc(C)cc1)c1ccc(C)cc1)[C@@H]32 | -87.3% (active)
CC(C)N=C([Se])NC(=O)c1cccs1 | -57.7% (active)
CC1=C(CCC=NNC(N)=O)C2=C(C)C3(CC3)[C@@](C)(O)C(=O)C2=C1 | -76.9% (active)
Cc1ccc2[nH]c(=S)n(-c3ccc(F)cc3)c(=O)c2c1 | 105% (inactive)
C#CC[Se]C(=O)c1ccc2n[se]nc2c1 | 104% (inactive)
CC1=C(COCCOC(=O)c2ccc(S(=O)(=O)F)cc2)C2=C(C)C3(CC3)[C@@](C)(O)C(=O)C2=C1 | -99.4% (active)
CC12CCC3(CCC(=O)NCCCNc4ccnc5cc(Cl)ccc45)[C@@](C)(OO[C@]3(C)O1)O2 | 23.3% (inactive)
